Assay results: PubChem BioAssay
Values without a mark were called inactive. Activity calls are given as the source filed them.

assay: plasmodial surface anion channel blockers, osmotic lysis – cell-based, P. falciparum Indochina, OD700, 1 h, primary screen (AID 1154); details: P. falciparum Indochina infected RBC osmotic lysis, higher = more signal, called active from +8 up or from −8 down

Compound | z-score
COC(=O)[C@@]1(Cc2ccc(F)cc2)[C@H]2c3cc(C(=O)N4CCCC4)n(CCc4c[nH]c5ccccc45)c3C[C@H]2CN1C(=O)c1ccccc1 | 2.02
COc1ccc(CCNC(=O)[C@@]2(c3ccc([N+](=O)[O-])cc3)CC(=O)N(C3CCCCC3)[C@@H]2c2ccc(CO)cc2)cc1 | 0.965
O=C(O)[C@@H]1[C@@H]2C(=O)N(c3ccccc3)C(=O)[C@@H]2C[C@@H]1Sc1ccccc1 | 0.919
C=CC[C@@H](OC(=O)Nc1ccc(SC)cc1)c1ccc(O)c(F)c1 | 24.1 (active)
COCCOC(=O)N1C(=O)[C@@]2(c3cc(C#CC4=CCCCC4)ccc31)[C@H](C(=O)Nc1nc3ccccc3s1)[C@H]1C(=O)O[C@H](c3ccccc3)[C@H](c3ccccc3)N1[C@@H]2c1ccc(O)cc1 | 0.141
CC(C)C[C@@H]1NC(=O)[C@@H]2C[C@H](C(=O)NCCCCCCN)[C@H](c3cccc(OCCO)c3)N2C1=O | 3.69
COCCOC(=O)N1C(=O)[C@@]2(c3cc(C#CCNC(N)=O)ccc31)[C@H](C(N)=O)[C@H]1C(=O)O[C@H](c3ccccc3)[C@H](c3ccccc3)N1[C@@H]2c1ccccc1OCCO | 6.57
